From PubChem BioAssay (NCI)
The panel holds about 79,000 compounds, 15% with a hit somewhere; the sample as a whole holds those more often. Activity calls are given as the source filed them. No stated cut-off is given here; in the data, active means growth inhibition above about 70%; inactive means the rest.

Legend:
[1] = NCI Yeast Anticancer Drug Screen. Data for the rad52 strain (AID 147);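 further: 0% = growth of vehicle-treated control cultures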; details: S. cerevisiae rad52 mutant growth inhibition, stronger effect = higher value
Outline: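 The repair-mutant yeast strain was incubated with compounds, then growth was read and inhibition derived relative to vehicle.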

[2] = NCI Yeast Anticancer Drug Screen. Data for the wt1 strain (AID 149);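 further: 0% = growth of vehicle-treated wt1 cultures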; details: S. cerevisiae wt1 strain (SPY 50644) growth inhibition, stronger effect = higher value
Outline: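 Compounds are added to wt1 yeast cultures. Growth is then measured. Inhibition is expressed relative to vehicle-treated controls.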

[3] = NCI Yeast Anticancer Drug Screen. Data for the rad50EPP+ strain (AID 151);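 further: 0% = growth of vehicle-treated control cultures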; details: S. cerevisiae rad50 mutant strain, stronger effect = higher value
Outline: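 Vehicle-normalised growth inhibition; rad50EPP+ yeast strain, altered in DNA damage repair, compound-treated.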

[4] = NCI Yeast Anticancer Drug Screen. Data for the mgt1 strain (AID 153); details: S. cerevisiae mgt1 mutant growth inhibition, stronger effect = higher value
Outline: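 Vehicle-normalized growth inhibition is determined in mgt1 yeast, a strain selected for a defined alteration in DNA repair or cell cycle control.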

[5] = NCI Yeast Anticancer Drug Screen. Data for the rad50 strain (AID 155);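 further: 0% = growth of vehicle-only cultures of the same strain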; details: S. cerevisiae rad50 strain growth inhibition, stronger effect = higher value
Outline: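 Inhibition values express reduced yeast growth in compound-treated cultures relative to vehicle-treated controls.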

[6] = NCI Yeast Anticancer Drug Screen. Data for the rad14 strain (AID 159);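 further: 0% = growth of vehicle-treated control cultures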; details: S. cerevisiae rad14 strain growth inhibition, stronger effect = higher value
Outline: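 A mutant yeast strain defective in DNA damage repair is treated with compound; inhibition of its growth is scored against untreated, vehicle-exposed cultures.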

[7] = NCI Yeast Anticancer Drug Screen. Data for the sgs1 mgt1 strain (AID 161);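 further: 0% = growth of cultures given vehicle only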; details: S. cerevisiae sgs1 mgt1 strain, stronger effect = higher value
Outline: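 Percent growth inhibition was derived by comparing compound-exposed mutant yeast with vehicle-exposed cultures. The strain carries alterations in DNA damage repair.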

[8] = NCI Yeast Anticancer Drug Screen. Data for the CLN2oe strain (AID 163);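 further: 0% = growth of vehicle-only control cultures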; details: S. cerevisiae CLN2oe strain, stronger effect = higher value
Outline: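 Compounds are applied to yeast harbouring a defined cell-cycle control change; reduced growth compared with vehicle-treated controls gives the value.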

[9] = NCI Yeast Anticancer Drug Screen. Data for the cln2 rad14 strain (AID 165);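 further: 0% = growth equal to vehicle treated cultures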; details: S. cerevisiae cln2 rad14 strain, stronger effect = higher value
Outline: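 Readout is yeast growth inhibition versus vehicle-treated controls, using a strain with cln2 and rad14 alterations exposed to compound.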

[10] = NCI Yeast Anticancer Drug Screen. Data for the bub3 strain (AID 167); details: S. cerevisiae bub3 mutant strain, stronger effect = higher value
Outline: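 Steps: expose the mutant yeast strain to compound; grow alongside vehicle-treated cultures; measure growth; express inhibition against the vehicle cultures.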

[11] = NCI Yeast Anticancer Drug Screen. Data for the wt2 strain (AID 169);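 further: 0% = growth of vehicle-treated yeast cultures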; details: S. cerevisiae wt2 strain growth inhibition, stronger effect = higher value
Outline: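 Against vehicle-treated controls, the growth of yeast exposed to each compound was compared, and the inhibition was recorded.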

[12] = NCI Yeast Anticancer Drug Screen. Data for the mlh1 strain (AID 171);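 further: 0% = growth of vehicle-treated control cultures of the same strain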; details: S. cerevisiae mlh1 strain growth inhibition, stronger effect = higher value
Outline: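 Measured: yeast growth. Reference: vehicle-treated controls. Organism: strain with a defined alteration affecting DNA damage repair or cell cycle control, treated with compound.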

[13] = NCI Yeast Anticancer Drug Screen. Data for the sgs1 strain (AID 173);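 further: 0% = growth of vehicle-only control cultures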; details: S. cerevisiae sgs1 mutant, stronger effect = higher value
Outline: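 Each compound was added to cultures of the altered yeast strain. Growth was recorded, and inhibition was derived by comparison with vehicle controls.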

[14] = NCI Yeast Anticancer Drug Screen. Data for the mlh1 rad18 strain (AID 175); details: S. cerevisiae mlh1 rad18 strain growth inhibition, stronger effect = higher value
Outline: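 Genetically defined yeast (DNA repair-deficient) exposed to compounds; growth inhibition determined relative to vehicle.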

[15] = NCI Yeast Anticancer Drug Screen. Data for the rad18 strain (AID 177); details: S. cerevisiae rad18 mutant growth inhibition, stronger effect = higher value
Outline: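 Vehicle-treated cultures served as the baseline for scoring compound-induced growth inhibition in DNA-repair-mutant yeast.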

[16] = at 5.0 µM (retest, dose inferred, filed as 0.5)
[17] = at 50.0 µM (retest, dose inferred, filed as 5.0)

Measured: growth inhibition

O=C(CCCN1CCC(Nc2ccc(F)cc2)(c2nnnn2C2CCCCC2)CC1)c1ccc(F)cc1
active: [1]; at 100.0 µM 98% | [2]; at 100.0 µM 89% | [4]; at 100.0 µM 98% | [5]; at 100.0 µM 97% | [6]; at 100.0 µM 85% | [8]; at 100.0 µM 99% | [10]; [17] 80% | [10]; at 100.0 µM 99% | [11]; at 100.0 µM 99% | [12]; at 100.0 µM 98% | [13]; at 100.0 µM 98% | [14]; at 50.0 µM 77.8% | [15]; at 100.0 µM 99%
inactive: [1]; at 1.2 µM 14% | [1]; at 3.7 µM 2% | [1]; at 11.0 µM 19% | [1]; at 33.0 µM 24% | [2]; at 1.2 µM -81% | [2]; at 3.7 µM -5% | [2]; at 11.0 µM -11% | [2]; at 33.0 µM -11% | [3]; at 1.2 µM 0% | [3]; at 3.7 µM 0% | [3]; at 11.0 µM 1% | [3]; at 33.0 µM 4% | [3]; at 100.0 µM 25% | [4]; at 1.2 µM -2% | [4]; at 3.7 µM -3% | [4]; at 11.0 µM -6% | [4]; at 33.0 µM 2% | [5]; at 1.2 µM -5% | [5]; at 3.7 µM -7% | [5]; [16] 1% | [5]; at 11.0 µM -9% | [5]; at 33.0 µM -5% | [5]; [17] 37% | [5]; at 50.0 µM 11.7% | [6]; at 1.2 µM -5% | [6]; at 3.7 µM -8% | [6]; at 11.0 µM -10% | [6]; at 33.0 µM 9% | [7]; [16] -4% | [7]; [17] 31% | [7]; at 50.0 µM 50.3% | [8]; at 1.2 µM -8% | [8]; at 3.7 µM -10% | [8]; at 11.0 µM -7% | [8]; at 33.0 µM 31% | [9]; [16] 65% | [9]; [17] 50% | [9]; at 50.0 µM 35.7% | [10]; at 1.2 µM -2% | [10]; at 3.7 µM -4% | [10]; [16] -13% | [10]; at 11.0 µM -6% | [10]; at 33.0 µM 22% | [10]; at 50.0 µM 32.9% | [11]; at 1.2 µM -6% | [11]; at 3.7 µM -6% | [11]; at 11.0 µM -9% | [11]; at 33.0 µM -1% | [12]; at 1.2 µM -3% | [12]; at 3.7 µM -6% | [12]; at 11.0 µM -8% | [12]; at 33.0 µM -6% | [13]; at 1.2 µM -1% | [13]; at 3.7 µM -1% | [13]; at 11.0 µM -4% | [13]; at 33.0 µM 7% | [14]; [16] -3% | [14]; [17] 41% | [15]; at 1.2 µM 3% | [15]; at 3.7 µM 0% | [15]; at 11.0 µM 14% | [15]; at 33.0 µM 17%
